Screening results from PubChem BioAssay.
ALR H2O2 inh: blocks human ALR sulfhydryl oxidase activity. P55789. inhibition, % (no concentration beside the values). hit rate 3.8% among 290,000. AID 485317. purified ALR, DTT oxidation, H2O2 HRP-luminol luminescence;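 active means mean replicate inhibition above about 79%, with every replicate also reaching it, limit read from the data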
aDG glyco act: increases alpha dystroglycan glycosylation; Pro5-aDG cells, alpha-DG glycosylation AlphaScreen (IIH6); 0% Pro5, 100% B10-LARGE cell signal; activation, % at 10 µM; hit rate 0.22% among 360,000;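 active means activation of at least 8% versus controls, or a plate z-score of at least 8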;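 further: Pro5 are CHO cells carrying HIG-tagged alpha-DG that lacks glycosylation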
A3A deaminase: inhibitors of human APOBEC3A DNA deaminase; P31941; recombinant A3A, FAM/TAMRA ssDNA deamination fluorescence; inhibition, % at 20 µM; hit rate 0.41% among 330,000; AID 493011;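 active means at least 40% inhibition at 20 µM here, with at most 30% in a related deaminase screen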;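 further: plate controls were A3A with DMSO for no effect and wells lacking A3A enzyme for full effect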
Target sequence (P31941 whole entry, looked up): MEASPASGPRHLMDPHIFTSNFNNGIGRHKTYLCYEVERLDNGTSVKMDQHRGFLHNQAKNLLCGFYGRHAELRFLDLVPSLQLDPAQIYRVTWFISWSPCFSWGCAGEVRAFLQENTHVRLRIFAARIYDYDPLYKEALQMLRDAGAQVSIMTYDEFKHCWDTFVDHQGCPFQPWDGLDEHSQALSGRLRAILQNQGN
APOBEC3G inh: APOBEC3G (human) deaminase inhibition; Q9HC16; recombinant A3G, ssDNA deamination FAM/TAMRA fluorescence; inhibition, % at 20 µM; hit rate 0.28% among 330,000; AID 493012;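 active means inhibition of at least 40% at 20 µM, with no more than 30% in the related APOBEC3A deaminase screen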;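 further: plate controls were DMSO wells with A3G for no effect and wells lacking A3G enzyme for full effect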
Target sequence (Q9HC16 whole entry, looked up): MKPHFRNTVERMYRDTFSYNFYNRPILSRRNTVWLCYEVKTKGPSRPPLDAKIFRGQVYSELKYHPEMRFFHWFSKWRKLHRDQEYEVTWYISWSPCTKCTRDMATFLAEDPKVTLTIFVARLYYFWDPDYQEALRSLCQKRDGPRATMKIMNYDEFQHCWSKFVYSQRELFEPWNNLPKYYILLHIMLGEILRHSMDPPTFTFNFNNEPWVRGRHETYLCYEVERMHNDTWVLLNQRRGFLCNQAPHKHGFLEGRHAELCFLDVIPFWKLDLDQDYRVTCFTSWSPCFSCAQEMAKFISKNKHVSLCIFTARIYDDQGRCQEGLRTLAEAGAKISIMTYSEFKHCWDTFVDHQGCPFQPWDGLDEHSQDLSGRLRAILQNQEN
PHOSPHO1 inh: blocks human PHOSPHO1 phosphatase activity; inhibition, % at 13.3 µM; Q8TCT1; recombinant PHOSPHO1, absorbance phosphatase assay; hit rate 1.1% among 290,000; AID 1565; in the data active means inhibition above about 60%
rCAG binder: molecules binding r(CAG) RNA repeats | inhibition, % at 3 µM | hit rate 1.3% among 370,000 | r(CAG) RNA repeat, TO-PRO-1 dye displacement fluorescence | AID 651821;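 active means inhibition above the plate cutoff, the mean of all test compounds on that plate plus 3 SD, cut at about 35% in these data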;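 further: 0% = DMSO alone and 100% = 100 µM mitoxantrone as full dye displacement; higher means more dye released from RNA so lower well fluorescence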
rCAG bind conf: r(CAG) RNA repeat binding, confirmation | hit rate 70% among 4,300 | shares compounds with rCAG binder | inhibition, % at 3 µM | TO-PRO-1 dye displacement fluorescence | AID 652065;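 active means inhibition above a per-plate cutoff, the mean inhibition of sample wells plus 3 SD, cut at about 35% in these data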;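 further: loss of TO-PRO-1 fluorescence as compound displaces dye from 1x1 AA loop RNA; 0% = DMSO only wells and 100% = 100 µM mitoxantrone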
DNA CAG counter: counter-screen for rCAG RNA binders: DNA CAG dye complex inhibitors | shares compounds with rCAG binder | d(CAG) DNA oligo TO-PRO-1 dye displacement, fluorescence | inhibition, % at 3 µM | hit rate 94% among 4,300 | AID 652068;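 active means inhibition above its plate's cutoff, the mean test-well inhibition plus 3 SD, cut at about 4.8% in these data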;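 further: 0% = DNA dye mix with DMSO and 100% = 100 µM mitoxantrone; hits displace the dye from DNA and so lower well fluorescence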
dCAG dye DR: disrupts DNA CAG TO-PRO-1 complex in dose response. shares compounds with rCAG binder. DNA CAG/GTC duplex TO-PRO-1 dye displacement fluorescence. IC50, µM. hit rate 20% among 250; in the data active means IC50 below about 10 µM
* marks the source's active call; other numbers are inactive results; i = inactive; ? = inconclusive; nt = no result shown. Hits are enriched below; roughly 5.4% of the tested compounds scored in any of these assays.

SMILES	ALR H2O2 inh	aDG glyco act	A3A deaminase	APOBEC3G inh	PHOSPHO1 inh	rCAG binder	rCAG bind conf	DNA CAG counter	others
C[C@@H]1CN([C@@H](C)CO)S(=O)(=O)c2ccc(/C=C/c3ccccc3)cc2O[C@@H]1CN(C)Cc1ccc(C(=O)O)cc1	nt	1	nt	nt	nt	60*	66*	25*
COc1cc2c(cc1[N+](=O)[O-])-c1ccc([N+](=O)[O-])cc1C2=NO	nt	0	nt	nt	nt	32	nt	nt
O=S(=O)(N/N=C\c1cn(-c2ccccc2)nc1-c1ccccc1)c1ccccc1	3	0	-2	0	-32	35*	44*	13*
Cc1c(CCC(=O)O)c(=O)oc2cc(OCc3cccc(Cl)c3)ccc12	6	0	-3	-9	16	38*	36*	9.1*
CN(C)Cc1c(O)ccc2[nH]cnc12	-2	0	-4	-10	-32	-2	nt	nt
Cc1ccc(OCCCNC2CCCC2)cc1	-7	0	-1	-7	-5	5	nt	nt
CCOC(=O)N1CCN(C(=O)C[C@@H]2C(=O)N(Cc3ccc(OC)cc3)C3=CCN(C(=O)OC(C)(C)C)C[C@]32C(=O)OCC)CC1	nt	nt	nt	nt	nt	2	nt	nt
O=C(NCCSc1ncc(-c2ccc(F)cc2)[nH]1)c1ccco1	40	0	-4	-5	nt	-2	nt	nt
O=S(=O)(Nc1nc2ccccc2nc1NCCN1CCOCC1)c1cccc(Cl)c1	4	0	-2	-2	1	49*	53*	10*	dCAG dye DR=>30
O=C(CSc1nc2ccccc2n1Cc1ccccc1Cl)N/N=C/c1ccccc1C(=O)O	nt	0	-2	-6	3	39*	54*	16*
NC(c1ccccc1)c1csc(Nc2cc(Oc3ccccc3)ncn2)n1 (configuration not stated)	nt	1	nt	nt	nt	11	nt	nt
N#C/C(=N\Nc1cccc(C(F)(F)F)c1)C(=O)c1ccsc1	4	0	1	9	21	76*	56*	18*
Cc1c(NC(=O)COC(=O)c2ccccc2Cl)c(=O)n(-c2ccccc2)n1C	-2	0	1	-1	36	-1	nt	nt
O=C1CCC(=O)c2ccc3c4c(ccc1c24)CC3	nt	0	nt	nt	nt	49*	4	3
O=Cc1ccc(F)c([B-](F)(F)F)c1	nt	0	nt	nt	nt	2	nt	nt
O=C(Nc1sc(-c2ccccc2)cc1C(=O)O)c1ccccc1	70	0	-7	-7	-3	85*	73*	34*	dCAG dye DR=i
Cc1cccc(S(=O)(=O)NC(=O)C2(C)CCN2C(=O)CCc2ccccc2)c1 (configuration not stated)	nt	0	nt	nt	nt	5	nt	nt
CCCC1=[N+](CC(=O)c2ccccc2)CCn2c(C)ccc21	-7	0	-7	-9	19	3	nt	nt
Cc1cc(NS(=O)(=O)c2ccc(NC(=O)CSc3nnc(-c4ccccn4)n3-c3ccccc3)cc2)nc(C)n1	nt	nt	nt	nt	nt	22	nt	nt
Cc1ccc(S(=O)(=O)Nc2cc(Cl)c(O)cc2C)cc1	nt	0	5	1	21	5	nt	nt
Cc1noc(NS(=O)(=O)c2ccc(NC(=O)c3cc(=O)c4ccccc4o3)cc2)c1C	-29	0	-5	-3	28	37*	13	2
O=C(NN1C(=O)/C(=C\c2ccc(O)c([N+](=O)[O-])c2)SC1=S)c1ccccc1Cl	13	0	-5	-1	6	5	nt	nt
CN(CCOC(=O)c1cc2ccccc2o1)C1CN(Cc2cn(Cc3ccccc3Cl)nn2)S(=O)(=O)C1 (configuration not stated)	nt	nt	nt	nt	nt	4	nt	nt
O=C1C(O)CCN1Cc1ccccc1 (configuration not stated)	nt	0	nt	nt	nt	0	nt	nt
COc1ccccc1N1CCN(C(=O)Cc2c(C(=O)O)[nH]c3ccc(Cl)cc23)CC1	?	0	-2	-3	3	39*	42*	11*
SMILES	ALR H2O2 inh	aDG glyco act	A3A deaminase	APOBEC3G inh	PHOSPHO1 inh	rCAG binder	rCAG bind conf	DNA CAG counter	others
COC(=O)c1sc(-c2ccccc2)cc1NC(=O)c1cc(OC)cc(OC)c1	nt	0	10	3	-14	0	nt	nt
COC(=O)C1=C(C)N(CC(C)C)C(=S)NC1c1cccc(Br)c1 (configuration not stated)	nt	nt	nt	nt	nt	1	nt	nt
O=C(Nc1nc2ncccn2c1-c1ccc(C(F)(F)F)cc1)C1CC1	nt	nt	nt	nt	nt	0	nt	nt
O=C(NN1C(=O)/C(=C/c2cccc(O)c2)SC1=S)c1ccccc1O	99*	0	-2	-3	22	75*	51*	16*
O=C(CC1S/C(=N/N=C/c2c[nH]c3ccccc23)NC1=O)Nc1ccccc1 (configuration not stated)	nt	0	-5	-7	1	60*	45*	15*
CCc1ccc(OCC(=O)Nc2ccc(S(=O)(=O)Nc3cc(C)on3)cc2)c(Br)c1	9	0	1	-7	8	78*	74*	28*	dCAG dye DR=i
O=C(O)c1cccc(S(=O)(=O)Nc2ccc3oc(=O)sc3c2)c1	7	0	0	2	42	42*	7	2
Cc1ccc(S(=O)(=O)Oc2ccc(/C=N/N=C3/NC(=O)C(CC(=O)O)S3)cc2)cc1[N+](=O)[O-] (configuration not stated)	66	0	-3	-6	18	41*	29	8.5*
CCc1nnc(NS(=O)(=O)c2ccc(NC(=O)c3ccc(Br)cc3)cc2)s1	?	0	-6	-6	20	60*	53*	13*
O=C(CC1S/C(=N/N=C/c2c[nH]c3ccc(OCc4ccccc4)cc23)NC1=O)Nc1ccccc1 (configuration not stated)	nt	0	-2	-5	-5	40*	50*	27*
Cc1ccc(NS(=O)(=O)c2cc([N+](=O)[O-])ccc2NNC(=S)Nc2cc(C)ccc2C)c(C)c1	-2	-1	1	-6	0	50*	84*	44*
Fc1cccc(Cc2c(-c3cccc(Br)c3)nc3ccc(Cl)cn23)c1	nt	0	nt	nt	nt	46*	25	5.9*
